# Assay results reported in PubChem BioAssay (NCI).
# Compounds without any hit were thinned out: in the full panel of roughly 83,000, 20% have a hit.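 Each cell line was grown in a 96-well plate and treated with one concentration of compound for 48 hours. Values below 10 were considered active.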 A number with no mark means an inactive call. The source made the active and inactive calls.
# How the values were obtained:
# Test in all cases: NCI-60 one-dose screen, 48 h (100 = growth as untreated, 0 = no growth, -100 = all killed)
# Conditions in all cases: 10 µM unless noted
# [1] = test system: T-47D breast
# [2] = test system: BT-549 breast
# [3] = test system: MDA-MB-435 melanoma
# [4] = test system: SW-620 colon
# [5] = test system: MCF7 breast
# [6] = test system: HCC-2998 colon
# [7] = test system: KM12 colon
# [8] = test system: HCT-116 colon
Compound,growth [1],growth [2],growth [3],growth [4],growth [5],growth [6],growth [7],growth [8]
COc1cccc2c1C(=O)c1c(O)c3c(c(O)c1C2=O)C[C@@](O)(C(=O)CO)C[C@@H]3O[C@H]1C[C@H](N)[C@@H](O)[C@H](C)O1,4.43% (active),-39% (active),-77.6% (active),0.619% (active),4.48% (active),-22.8% (active),1.25% (active),–
O=c1[nH]nc(-c2ccc(Br)cc2)cc1Cc1ccc(O)cc1,83.2%,95.8%,113%,97.3%,86%,118%,108%,–
O=C1Nc2cc(-c3ccncc3)ccc2/C1=C/c1ccc[nH]1,-20.9% (active),24.4%,100%,105%,21%,72.2%,33.1%,–
O=C(Nc1ccc2cc3ccc(NC(=O)N4CCCCCC4)cc3nc2c1)N1CCCCCC1,-30% (active),-66.6% (active),-82.4% (active),-56.3% (active),-45.9% (active),-63.7% (active),-65.9% (active),–
O=C(NCCc1ccccn1)OCc1nc2nc(Cl)nc(N3CCOCC3)c2[nH]1,33.5%,8.16% (active),11.9%,-37.2% (active),15.6%,77.6%,12.2%,–
O=C(CN1CCOCC1)Nc1ccc2ncnc(Nc3ccc(Oc4cccc(C(F)(F)F)c4)c(Cl)c3)c2c1,19.5%,70.1%,65.5%,82.2%,34.2%,87.1%,74.2%,–
O=S(=O)(c1ccc(N/N=C\c2ccccc2)cc1)c1ccc(N/N=C/c2ccccc2)cc1,56%,105%,68.8%,74%,62.9%,66.4%,66.9%,–
CN1CCN(c2cnc(C(=O)Nc3cc(F)cc4cccnc34)cn2)CC1,28.5%,62.2%,74.5%,–,9.71% (active),93%,95%,9.87% (active)
CC(C)CCSc1nc(NNC(N)=O)c(C#N)c(-c2ccccc2)n1,99.9%,46.7%,109%,112%,103%,102%,110%,–
O=C(/C=C/c1ccc[nH]1)c1ccc(-n2ccc(C(F)(F)F)n2)cc1,94.7%,-45.3% (active),99.5%,102%,72.2%,54.7%,1.59% (active),–
Cc1c2c(cc[n+]1Cc1ccccc1)c1ccc(OCc3ccccc3)cc1n2Cc1ccccc1,-4.02% (active),-90.4% (active),-93.8% (active),–,-23.1% (active),-81.8% (active),-98.4% (active),-95.6% (active)
Cc1ccc(C2CC(c3cccc(Nc4ccncc4)c3)=NN2c2cc(Cl)cc(Cl)c2)cc1 (configuration not stated),80.3%,101%,-63.2% (active),–,-45.1% (active),-77.7% (active),-67.5% (active),-78.1% (active)
O=C(O)/C=C\C(=O)N1C/C(=C\c2ccccc2Cl)C(=O)/C(=C/c2ccccc2Cl)C1,7.54% (active),-57% (active),-11.3% (active),-50% (active),3.37% (active),-91.8% (active),-71.9% (active),–
COc1cc(C2CC(c3cccc(Nc4ccncc4)c3)=NN2c2ccc(Cl)cc2)cc(OC)c1OC (configuration not stated),71.3%,107%,-88.3% (active),-66.6% (active),-36.1% (active),-36.2% (active),-74.5% (active),–
Cc1nc2sc(C(=O)Nc3ccccc3)c(N)c2cc1C(=O)c1ccc(C(F)(F)F)cc1,97.2%,100%,94.1%,–,90.7%,104%,108%,76.8%
O=C(Nc1cccc(C2=NCCN2)c1)c1ccc(OCCCOc2ccc(C(=O)Nc3cccc(C4=NCCN4)c3)cc2)cc1,18%,35.2%,-72% (active),14.8%,0.803% (active),-13.3% (active),14.2%,–
O=S(=O)(NCCCNc1nccc(-c2c(-c3cccc(O)c3)nc3occn23)n1)c1ccc(Br)cc1,83.2%,105%,40.6%,112%,98.8%,121%,94.4%,–
COc1ccc(C(=O)/C=C/c2c(OC)cc(OC)cc2OC)c(OC)c1,19%,12.3%,-20.2% (active),16.6%,21.4%,41.7%,15.6%,–

Compound,growth [1],growth [2],growth [3],growth [4],growth [5],growth [6],growth [7],growth [8]
O=C1NC(=S)NC(=O)C1=Cc1cn(Cc2ccccn2)c2ccccc12,89.8%,66.8%,21.3%,48.3%,34.6%,54.2%,57.2%,–
CC(=O)Nc1ccc(S(=O)(=O)NC2CCCCC2)cc1,90.9%,96.4%,105%,97.7%,96.9%,102%,104%,–
O=S(=O)(NCCNc1nccc(-c2c(-c3cccc(F)c3)nc3occn23)n1)c1cccc2ccccc12,29.9%,78.3%,32.8%,72.1%,27.8%,79.7%,49.6%,–
CC(C)(O)C1CCCN1C(=O)c1ccccc1I (configuration not stated),85.7%,133%,93.2%,–,91.6%,112%,94.3%,68.9%
O=C1NC(=O)C(=Cc2cn(Cc3ccccn3)c3ccccc23)C(=O)N1,100%,98.8%,101%,–,87.6%,105%,106%,100%
CC(N)C(=O)NNc1n[nH]c(=S)n1N (configuration not stated),98.6%,87.1%,96.1%,–,93.7%,102%,102%,103%
CCCCCCOc1ccc(/C=N/Nc2cc(C)nc3ccc(Br)cc23)cc1,-11% (active),106%,-87.7% (active),–,-67% (active),-94.5% (active),-84.7% (active),-66.4% (active)
COc1ccc(/C=C(/c2ccccc2)[N+](=O)[O-])cc1,-64.5% (active),-18.7% (active),-35.6% (active),–,-31.3% (active),-80.7% (active),-36.2% (active),-71.6% (active)
CCCOc1nc(SCCC)nc2c1cnn2-c1ccccc1,115%,–,104%,103%,101%,99.6%,105%,105%
COc1cc(CCNc2nc3cc(N)cc(N)c3nc2-c2ccccc2)cc(OC)c1,-31% (active),19.1%,-56.8% (active),–,-79.9% (active),-5.77% (active),4.39% (active),-35.9% (active)
Cc1ccc(O)c(C(=O)O)c1,106%,111%,111%,–,104%,110%,108%,108%
COc1cc2c(cc1[N+](=O)[O-])-c1ccc([N+](=O)[O-])cc1/C2=N\O,91.1%,73.1%,–,75.2%,58%,106%,95.1%,71.8%
CC(=O)c1c[nH]c2ccc(-c3ccnc(Nc4ccc(NC(=O)C5CCCC5)c(CN5CCOCC5)c4)n3)cc12,-0.198% (active),-7.17% (active),-76% (active),–,-38.1% (active),-31.4% (active),-64.1% (active),0.944% (active)
c1ccc(-c2nn(-c3ccccc3)[n+](-c3cccc4ccccc34)n2)cc1,25%,13.4%,-50.3% (active),–,11.7%,20.8%,10.1%,7.65% (active)
COc1ccc(/C=C2\COc3ccc(-c4ccccc4)cc3C2=O)cc1O,6.79% (active),2.18% (active),5.12% (active),–,0.878% (active),43.1%,2.07% (active),-5.06% (active)
NC(=O)CN1CCN(c2ccccc2Cl)CC1,96.9%,99.2%,103%,–,102%,101%,109%,100%
Nc1c(Cl)cc([N+](=O)[O-])cc1Br,97.8%,97.5%,91.4%,–,99.9%,93.7%,103%,105%
CC(C)(C#N)N1CCN(c2ccccc2Cl)CC1,102%,98.1%,97.3%,–,106%,91.4%,106%,98.4%
